Screening data from PubChem BioAssay.
The list is not random: actives were taken first. Their share in the collection is about 19%.
RORgamma inh: inhibitors of mouse ROR gamma transcriptional activity; AID 2551; Potency, µM (highest dose often 53.6 µM), for the others: at the highest dose activity change, negative = inhibition, hits mostly inhibitors; P51450; hit rate 5.4% among 310,000; Drosophila S2 Gal4-RORgamma UAS-luciferase reporter, 20 h; also: nearly all actives have a fitted effect of over 60% in size
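Stable Schneider cell line, Gal4 DNA-binding domain fused to ROR gamma, UAS-luciferase. Cmpd 1 hr RT → CuSO4 700 uM final → 20 hr RT → luciferase reagent 10 min → luminescence.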
TDP1 block: inhibitors of human tyrosyl-DNA phosphodiesterase TDP1. AID 485290. recombinant TDP1, AlphaScreen DNA substrate cleavage. hit rate 0.28% among 350,000. Potency, µM (top dose mostly 130 µM), without a hit: at the top dose activity change, negative = inhibition, hits mostly inhibitors; also: nearly all actives have a fitted effect of over 40% in size
Target sequence (Q9NUW8 whole entry, looked up): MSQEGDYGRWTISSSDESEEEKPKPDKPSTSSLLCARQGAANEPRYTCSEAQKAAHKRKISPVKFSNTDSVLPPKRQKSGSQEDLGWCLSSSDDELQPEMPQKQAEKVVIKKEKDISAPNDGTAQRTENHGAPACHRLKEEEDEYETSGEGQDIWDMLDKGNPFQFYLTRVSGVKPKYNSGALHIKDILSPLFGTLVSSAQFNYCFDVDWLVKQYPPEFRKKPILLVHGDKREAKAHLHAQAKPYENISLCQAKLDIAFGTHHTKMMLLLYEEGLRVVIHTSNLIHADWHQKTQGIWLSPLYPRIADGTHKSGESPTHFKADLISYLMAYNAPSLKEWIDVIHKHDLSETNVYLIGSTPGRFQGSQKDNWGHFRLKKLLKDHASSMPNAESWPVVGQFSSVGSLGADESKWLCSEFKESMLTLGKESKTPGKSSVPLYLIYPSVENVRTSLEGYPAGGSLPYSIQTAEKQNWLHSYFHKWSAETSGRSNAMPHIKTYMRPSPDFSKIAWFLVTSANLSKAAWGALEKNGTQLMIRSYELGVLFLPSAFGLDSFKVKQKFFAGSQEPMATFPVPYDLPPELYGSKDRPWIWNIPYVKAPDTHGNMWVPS
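Steps: enzyme plus compound, 15 min RT; add biotin/phosphotyrosine-FITC oligonucleotide (15 nM final), react 5 min; add donor/acceptor beads (10 ug/ml final), 10 min; read AlphaScreen. Tdp1 at 1 nM final.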
Gal4-VP16 FLuc: Gal4-VP16 reporter inhibition counter-screen; Drosophila S2 Gal4-VP16 UAS-luciferase, luminescence, 20 h; Potency, µM (titrated, usually from 53.6 µM), inactives show top-dose activity, negative = inhibition, actives largely listed as inhibitors; hit rate 3.5% among 310,000;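 also: Gal4-VP16 expression switched on by copper sulfate through the metallothionein promoter; nearly all actives have a fitted effect of over 50% in size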
DT40 TDP1 no CPT: qHTS for Inhibitors of human tyrosyl-DNA phosphodiesterase 1 (TDP1): qHTS in cells in absence of CPT. DT40 Tdp1-/- hTDP1 cells, no CPT, ATP luminescence, 48 h. Potency, µM (series often up to 46.2 µM), for inactives: at the highest dose activity change, negative = growth inhibition, usual class: inhibitors. hit rate 15% among 420,000. AID 686978, 2013; also: nearly all actives have a fitted effect of over 55% in size
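Growth kinetics read by CellTiter-Glo luminescence after ≥48 hr at 37 °C. Cells: DT40 Tdp1-/- stably carrying human TDP1, 400 per well, compound exposure in the absence of CPT (DMSO vehicle).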
DT40 TDP1 CPT: growth inhibition of DT40 Tdp1-/-;hTDP1 cells with camptothecin (screen for TDP1 inhibitors). Potency, µM (highest dose often 46.2 µM), without a hit: at the highest dose activity change, negative = growth inhibition, usual class: inhibitors. hit rate 12% among 420,000. AID 686979. chicken DT40 Tdp1-/-;hTDP1 cells + 20 nM CPT, ATP luminescence, 48 h; also: nearly all actives have a fitted effect of over 55% in size
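Cell growth measured by CellTiter-Glo luminescence after a minimum 48 h, 37 C compound exposure with 20 nM CPT in Tdp1-knockout DT40 cells stably expressing hTDP1, seeded 400/well; qHTS titration format.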
* marks the source's active call; other numbers are inactive results; ? = inconclusive; / = no result given; [ ] = dose if it differs, or a comment. Calls follow the shape of the dose curve; as a rule, active = well fitted curve in the direction sought with a large enough effect; inconclusive = small, poorly fitted or top-dose-only effect, or another doubt; inactive = no such curve, though single readings can be large; an effect the other way counts as inactive or inconclusive. % is scaled to controls: 0 for no effect and ±100 for the full control effect; potency is read from the fitted curve at half-maximal effect.

SMILES	RORgamma inh	TDP1 block	Gal4-VP16 FLuc	DT40 TDP1 no CPT	DT40 TDP1 CPT
COc1ccc2[nH]c3c(c2c1)CCN1C(=O)C(CC(=O)NC(C)(C)C)C[C@H](C(=O)N2CCCCC2)[C@@]31C (stereo partly specified)	/	1%[56.1 µM]	/	-28%	-22%
N#Cc1cc(C(=O)c2cc(Br)ccc2O)cn(C2CC2)c1=O	-45%	4%	?	-8%	-7%
CCOc1ccc(NC(=S)N(CCc2c(C)[nH]c3ccc(C)cc23)Cc2ccco2)cc1	?	3%	?	?	?
CCOC(=O)c1cnc(SC)nc1Oc1cccc(NC(=O)c2ccc(Cl)cc2)c1	-7%	-5%	-4%	23µM*	?
Cc1ccn2c(NCc3ccco3)c(-c3ccccc3)nc2c1	/	-3%	/	11µM*	?
Cc1nc(NC(C)c2ccccc2)c2oc3ccccc3c2n1 (stereo unspecified)	?	5%	13µM*	10µM*	21µM*
COc1ccc(S(=O)(=O)N2CCCCCC2)cc1C(=O)N1CCN(c2ccc(F)cc2)CC1	/	/	/	21µM*	?
COc1ccc2nc3cc(Cl)ccc3c(NCCCN3CCN(CCCNc4c5ccc(Cl)cc5nc5ccc(OC)cc45)CC3)c2c1	3%	29%	-20%	/	/
O=C(Nc1nc2c(F)cc(F)cc2s1)c1ccc2c(c1)OCCO2	/	45µM*	/	-4%	-7%
C=CCc1c(C)nc(SCc2ccccc2)[nH]c1=O	-13%	2%	-6%	-1%	3%
O=C(CSc1ccc(-c2nc3ccccc3[nH]2)cn1)Nc1ccc(S(=O)(=O)NC2CC2)cc1	44%	2%	-24%	21µM*	26µM*
S=c1[nH]nc(-c2ccccn2)n1/N=C/c1ccc(Cl)cc1	13µM*	0%	-19%	-15%	1%
Cc1ccccc1CN1CCCC(C(=O)N2CCCCC2)C1 (stereo unspecified)	-1%	/	-3%	-22%	0%
COc1ccc(C(=O)NC(=S)NC(C)(C)C)cc1Br	2µM*	8%	7.9µM*	23µM*	?
CCn1c(CCn2c3ccccc3c3ccccc32)n[nH]c1=S	5.6µM*	3%	6.3µM*	?	15µM*
CCN(CC)CCNC(=O)c1cc2ccccc2nc1Cl	8%	-8%	3%	-16%	-15%
COc1ccccc1C1=CC(=O)C[C@H](c2ccc(Cl)cc2)C1	/	-7%	/	?	15µM*
O=C1CC(C(=O)N2CCOCC2)C2(CCCC2)O1 (stereo unspecified)	-31%	3%	-3%[0.365 µM]	-1%	-2%
Cc1ccc(C(=O)CSc2ncnc3sc4c(c23)CCCC4)cc1	?	-2%	2%	21µM*	?
O=c1c2c3c(sc2n2cnnc2n1CCc1ccccc1)CCCC3	-12%	2%	-21%	?	?
CCC(C(=O)Nc1ccc(C)c(Cl)c1)n1c(=O)c(-c2ccccc2NC(C)=O)nc2ccccc21 (stereo unspecified)	/	6%	/	13µM*	21µM*
O=C(Nc1ccc(OC(F)(F)F)cc1)C(NS(=O)(=O)c1cccc2nsnc12)c1ccccc1 (stereo unspecified)	/	0%	/	?	16µM*
CCOc1ccc(NC(=O)C2CCCN(S(=O)(=O)c3ccc4c(c3)CC(C)N4C(C)=O)C2)cc1 (stereo unspecified)	32%	1%	-8%	-19%	?
O=C(CSc1nc2ccccc2c(=O)n1-c1ccccc1Cl)Nc1cccc(S(=O)(=O)N2CCOCC2)c1	9%	8%	3%	?	15µM*
Cc1cccc(NS(=O)(=O)c2cc([N+](=O)[O-])ccc2C)n1	-2%	0%	1%	-16%	5%
Cc1ccc(-n2c(C)cc(C(=O)COC(=O)c3ccc[nH]c3=O)c2C)cc1C	-38%	0%	0.02µM*	?	-30%
COc1ccc(N2CCN(C(=O)c3ccc(Cl)c(S(=O)(=O)N4CCCC4)c3)CC2)cc1	5%	4%	1%	?	?
O=C(C1CC1)N1CCc2cc(Br)cc(S(=O)(=O)N3CCN(c4ccccn4)CC3)c21	1%	6%	22µM*	-8%	8%
COc1cccc(N2CCN(C(=O)CC(NC(=O)c3ccccc3)c3ccccc3)CC2)c1 (stereo unspecified)	/	0%[56.1 µM]	/	-30%	-20%
COc1cc(NC(=O)c2ccccc2F)c(OC)cc1NC(=O)CN1CCOCC1	-15%	2%	-2%	?	-19%
